In PubChem BioAssay AID1159580 (chemical genetic matrix, 2015):
Out of some 5,500 compounds screened, about 2,000 (36%) were called active. About 18% were inconclusive and are not listed. Cut-off read from the data, not from the text of the source: active = normalized growth mostly below about 0.91 (no sharp cut-off); inconclusive = no clear call, values can overlap the other calls; inactive = mostly above about 0.92. This is one part of the list.

Assay: chemical genetic growth profiling, strain panel (AID 1159580);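 note: tested at 20 µM; growth read once vehicle control cultures reached saturation at 30 °C; 1 = growth at the plate median or of vehicle wells; lower values mean less growth of the strain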
Conditions: growth OD

Measured: normalized growth

CN(Cc1cc(Br)cc(Br)c1N)C1CCCCC1
active: S. cerevisiae deletion strains, locus YOR231W, strain MKK1, active compounds read low 0.841
inactive: S. cerevisiae deletion strains, locus YKL009W, strain mrt4, active compounds read low 1.01 | S. cerevisiae deletion strains, locus YKL068W, active compounds read low 1.01 | S. cerevisiae deletion strains, locus YKL085W, strain MDH1 (second series), active compounds read low 1.01 | S. cerevisiae deletion strains, locus YKL085W, strain MDH1, active compounds read low 1.01 | S. cerevisiae deletion strains, locus YKL160W, strain elf1, active compounds read low 1 | S. cerevisiae deletion strains, locus YKL190W, strain CNB1, active compounds read low 1.02 | S. cerevisiae deletion strains, locus YKR001C, strain vps1, active compounds read low 0.994 | S. cerevisiae deletion strains, locus YKR026C, strain gcn3, active compounds read low 1.04 | S. cerevisiae deletion strains, locus YKR091W, strain srl3, active compounds read low 1.03 | S. cerevisiae deletion strains, locus YLL001W, strain dnm1, active compounds read low 1.03 | S. cerevisiae deletion strains, locus YLL026W, active compounds read low 1.03 | S. cerevisiae deletion strains, locus YLL041C, strain sdh2, active compounds read low 1.05 | S. cerevisiae deletion strains, locus YLR027C, strain aat2, active compounds read low 1.01 | S. cerevisiae deletion strains, locus YLR039C, strain RIC1, active compounds read low 1.08 | S. cerevisiae deletion strains, locus YLR058C, strain SHM2, active compounds read low 1.01 | S. cerevisiae deletion strains, locus YLR102C, strain apc9, active compounds read low 1.02 | S. cerevisiae deletion strains, locus YLR113W, strain HOG1, active compounds read low 0.947 | S. cerevisiae deletion strains, locus YLR221C, strain rsa3, active compounds read low 0.997 | S. cerevisiae deletion strains, locus YLR258W, strain gsy2, active compounds read low 1.03 | S. cerevisiae deletion strains, locus YLR262C, strain YPT6 (second series), active compounds read low 0.982 | S. cerevisiae deletion strains, locus YLR262C, strain YPT6, active compounds read low 1.08 | S. cerevisiae deletion strains, locus YLR268W, strain sec22, active compounds read low 1.01 | S. cerevisiae deletion strains, locus YLR320W, strain mms22, active compounds read low 0.984 | S. cerevisiae deletion strains, locus YLR330W, strain CHS5, active compounds read low 1.02 | S. cerevisiae deletion strains, locus YLR342W, strain FKS1 (second series), active compounds read low 1 | S. cerevisiae deletion strains, locus YLR342W, strain FKS1, active compounds read low 1.02 | S. cerevisiae deletion strains, locus YLR357W, strain rsc2, active compounds read low 1.06 | S. cerevisiae deletion strains, locus YLR370C, strain arc18, active compounds read low 1.04 | S. cerevisiae deletion strains, locus YLR371W, strain rom2, active compounds read low 1.02 | S. cerevisiae deletion strains, locus YLR384C, strain iki3, active compounds read low 1.04 | S. cerevisiae deletion strains, locus YLR418C, strain cdc73, active compounds read low 1.02 | S. cerevisiae deletion strains, locus YML016C, strain PPZ1, active compounds read low 1.01 | S. cerevisiae deletion strains, locus YML032C, strain rad52, active compounds read low 0.986 | S. cerevisiae deletion strains, locus YML120C, strain ndi1, active compounds read low 1.04 | S. cerevisiae deletion strains, locus YML124C, strain tub3, active compounds read low 1.03 | S. cerevisiae deletion strains, locus YMR058W, strain fet3, active compounds read low 0.995 | S. cerevisiae deletion strains, locus YMR078C, strain ctf18, active compounds read low 1.04 | S. cerevisiae deletion strains, locus YMR125W, strain sto1, active compounds read low 1.06 | S. cerevisiae deletion strains, locus YMR129W, active compounds read low 1.04 | S. cerevisiae deletion strains, locus YMR205C, strain PFK2, active compounds read low 1.04 | S. cerevisiae deletion strains, locus YMR223W, strain ubp8, active compounds read low 1 | S. cerevisiae deletion strains, locus YMR231W, strain pep5, active compounds read low 1.04 | S. cerevisiae deletion strains, locus YMR307W, strain GAS1, active compounds read low 1.17 | S. cerevisiae deletion strains, locus YNL067W, strain RPL9B, active compounds read low 0.966 | S. cerevisiae deletion strains, locus YNL071W, strain lat1, active compounds read low 1.04 | S. cerevisiae deletion strains, locus YNL183C, strain NPR1, active compounds read low 0.838 | S. cerevisiae deletion strains, locus YNL209W, strain ssb2, active compounds read low 1.03 | S. cerevisiae deletion strains, locus YNL233W, strain BNI4, active compounds read low 1.01 | S. cerevisiae deletion strains, locus YNL248C, strain rpa49, active compounds read low 1.04 | S. cerevisiae deletion strains, locus YNL250W, strain rad50, active compounds read low 1.05 | S. cerevisiae deletion strains, locus YNL271C, strain bni1, active compounds read low 1.02 | S. cerevisiae deletion strains, locus YNL298W, strain CLA4, active compounds read low 1.03 | S. cerevisiae deletion strains, locus YNL307C, strain MCK1, active compounds read low 1.01 | S. cerevisiae deletion strains, locus YNL322C, strain KRE1 (second series), active compounds read low 1.06 | S. cerevisiae deletion strains, locus YNL322C, strain KRE1, active compounds read low 1.02 | S. cerevisiae deletion strains, locus YNR049C, strain mso1, active compounds read low 1.02 | S. cerevisiae deletion strains, locus YNR052C, strain pop2, active compounds read low 1.01 | S. cerevisiae deletion strains, locus YOL006C, strain TOP1, active compounds read low 0.804 | S. cerevisiae deletion strains, locus YOL012C, strain htz1 2.06 | S. cerevisiae deletion strains, locus YOL147C, strain pex11, active compounds read low 1.03 | S. cerevisiae deletion strains, locus YOR001W, strain rrp6, active compounds read low 1.01 | S. cerevisiae deletion strains, locus YOR061W, strain CKA2, active compounds read low 1.01 | S. cerevisiae deletion strains, locus YOR069W, strain VPS5, active compounds read low 1.02 | S. cerevisiae deletion strains, locus YOR070C, strain gyp1, active compounds read low 1.03 | S. cerevisiae deletion strains, locus YOR080W, strain dia2, active compounds read low 1.07 | S. cerevisiae deletion strains, locus YOR083W, strain WHI5, active compounds read low 0.988 | S. cerevisiae deletion strains, locus YOR106W, strain vam3, active compounds read low 1.01 | S. cerevisiae deletion strains, locus YOR136W, strain idh2, active compounds read low 1.01 | S. cerevisiae deletion strains, locus YOR144C, strain elg1, active compounds read low 1.02 | S. cerevisiae deletion strains, locus YOR184W, strain ser1, active compounds read low 0.935 | S. cerevisiae deletion strains, locus YOR265W, strain rbl2, active compounds read low 1.05 | S. cerevisiae deletion strains, locus YOR270C, strain vph1, active compounds read low 0.811 | S. cerevisiae deletion strains, locus YOR290C, strain snf2, active compounds read low 1 | S. cerevisiae deletion strains, locus YOR316C, strain cot1, active compounds read low 1.02 | S. cerevisiae deletion strains, locus YPL051W, strain arl3, active compounds read low 0.983 | S. cerevisiae deletion strains, locus YPL078C, strain atp4, active compounds read low 1.01 | S. cerevisiae deletion strains, locus YPL106C, strain sse1, active compounds read low 1 | S. cerevisiae deletion strains, locus YPL240C, strain hsp82, active compounds read low 1.02 | S. cerevisiae deletion strains, locus YPL241C, strain CIN2, active compounds read low 1.01 | S. cerevisiae deletion strains, locus YPL256C, strain CLN2, active compounds read low 0.944 | S. cerevisiae deletion strains, locus YPR119W, strain clb2, active compounds read low 1.01 | S. cerevisiae deletion strains, locus YPR141C, strain kar3, active compounds read low 1.02 | S. cerevisiae deletion strains, locus YPR163C, strain tif3, active compounds read low 1.03 | S. cerevisiae deletion strains, locus YPR167C, strain met16, active compounds read low 1.01 | S. cerevisiae deletion strains, strain wtn01, active compounds read low 0.995 | S. cerevisiae strains, strain wild type, active compounds read low 1.01
